ssDAF-12 act: S. stercoralis DAF-12 activation, primary screen; HEK293 ssDAF-12/GRIP1 lit1-tk-luc reporter, luminescence; % of 3 µM dafachronic acid response; activation, % at 6.8 µM; hit rate 1% among 370,000; AID 652126;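 active means activation above the mean over all tested compounds plus 3 SD, cut at about 0.9% in these data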;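 further: 0% = DMSO-only wells and 100% = 3 µM delta7-dafachronic acid wells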
DAX1 StAR inh: DAX1 (NR0B1) inhibition, primary screen | hit rate 1.1% among 370,000 | HEK293T StAR-luciferase reporter, SF-1/DAX-1 repression relief | inhibition, % at 6.8 µM | AID 652010;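 active means inhibition above the mean over all tested compounds plus 3 SD, cut at about 3.6% in these data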;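 further: 0% = DAX-1 cells with DMSO and 100% = cells lacking DAX-1 with DMSO; higher inhibition means more luminescence from relief of DAX-1 repression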
hcDAF12 agonist: H. contortus DAF-12 activation, primary screen; activation, % at 6.8 µM; hit rate 1.4% among 370,000; HEK293 hcDAF-12 lit1-tk-luc reporter, luminescence; 0% DMSO, 100% Δ7-dafachronic acid; AID 652067;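 active means activation above the mean of all tested compounds plus 3 SD, cut at about 5.5% in these data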;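 further: 100% = response to 3 µM Δ7-dafachronic acid high control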
esBAF inh: inhibitors of esBAF chromatin remodeling in mouse ES cells; hit rate 2% among 350,000; reporter increase, % at 12.5 µM; Bmi1-luciferase knock-in reporter, 24 h; 100% = twice the neutral-well signal; AID 602393; in the data active means activation above about 40%; inconclusive means no clear call, values can overlap the other calls;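 further: 0% = median of the plate's neutral control wells and 100% = double that signal; a rise in the Bmi1 reporter signal indicates esBAF inhibition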
Wnt bcat act: activates Wnt/beta-catenin signaling in a reporter cell assay; activator, plate reader; activation, % at 9.35 µM; hit rate 1.2% among 300,000; in the data active means activation above about 30%, passing the limit was not always enough; inconclusive means no clear call, values can overlap the other calls;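 further: 0% = neutral control wells and 100% = positive control wells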
hgDAF12 agonist: activates the H. glycines DAF-12 receptor ligand-binding domain. HEK293 GAL4-hgDAF12 UAS-luciferase reporter, agonist luminescence; normalized to butyrate control. activation, % at 6.8 µM. hit rate 1.8% among 370,000. AID 687014;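 active means activation above a cutoff set at the mean of all screened compounds plus 3 SD, cut at about 10% in these data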;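 further: 0% = DMSO wells and 100% = sodium butyrate wells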
Active calls of the source: *; ? = inconclusive; / = no result shown. Most compounds without a hit are left out; they make up all but 4.2% or so of the library.

SMILES	ssDAF-12 act	DAX1 StAR inh	hcDAF12 agonist	esBAF inh	Wnt bcat act	hgDAF12 agonist
CCCNC(=O)N(C)C[C@@H]1Oc2cc(-c3ccccc3F)ccc2S(=O)(=O)N([C@@H](C)CO)C[C@H]1C	/	/	/	-7.7	/	/
COC(=O)c1ccc(Nc2cc(C)nc3ccccc23)cc1	-1.9	-0.7	-0.3	/	47.6*	0.6
S=C(NNc1ccnc2cc(Cl)ccc12)Nc1ccc(Cl)cc1Cl	-1.6	-0.7	-0.5	49.0*	0.4	0.0
Cc1ccc(S(=O)(=O)Oc2ccccc2)cc1	-1.6	1.7	-0.9	19.1	8.8	2.6
C[C@@H]1CN([C@H](C)CO)C(=O)c2cc(/C=C/c3ccccc3)cnc2O[C@@H]1CN(C)C(=O)Nc1ccc(C(F)(F)F)cc1	/	/	/	7.2	/	/
O=C(Nc1ccccc1C(=O)O)c1ccccc1	-0.5	0.2	-0.7	5.0	/	-0.9
Cc1sc(NC(=O)c2oc3ccccc3c2C)c(C#N)c1C	/	/	/	0.1	-0.3	/
CC(C)CCSc1nc2ccccc2[nH]1	-0.9	1.7	1.5	/	0.1	13.0*
NS(=O)(=O)c1ccc(NCC2COc3ccccc3O2)c([N+](=O)[O-])c1 (stereo not given)	0.1	0.1	3.8	/	-0.1	11.2*
CN(Cc1nc(-c2cccc(Cl)c2)no1)C1CCOCC1	-0.7	2.0	2.5	/	22.7	12.0*
CC(C)CC#Cc1cnc2c(c1)C(=O)N([C@@H](C)CO)C[C@H](C)[C@@H](CN(C)C(=O)c1cnccn1)O2	/	/	/	3.4	/	/
CC(NC(=O)/C=C/c1ccc(Br)cc1)c1ccc(Cl)cc1 (stereo not given)	-1.7	0.1	0.6	-8.7	-9.6	2.5
CCCn1cnc2cc(NCc3ccc(Br)cc3)ccc21	-0.3	1.2	1.6	52.1*	1.7	8.0
COc1ccc(NC(=O)N(C)C[C@H]2OCCCC[C@@H](C)Oc3ccc(NC(=O)Nc4ccc(F)cc4)cc3C(=O)N([C@H](C)CO)C[C@@H]2C)cc1	/	/	/	-1.2	/	/
O=C(Nc1ccc(Cl)cc1Cl)c1cc2ccccc2o1	2.2*	1.6	4.6	0.0	14.2	7.1
Oc1ccc(-c2csc(Nc3cccc4ccccc34)n2)cc1O	2.1*	-0.1	1.4	-17.3	0.0	3.6
COc1cccc(C(=O)NCC(=O)OCC(=O)NC2CCCCC2)c1	1.3*	0.4	-0.5	1.9	-1.2	-0.6
C(=C\c1nc(-c2ccncc2)no1)/c1ccccc1	-0.4	2.3	5.3	20.3	40.3*	10.4
O=C(C=Cc1ccccc1O)c1ccccc1O	-0.2	-2.6	4.5	62.8*	16.3	2.6
COc1cc(C)ccc1OCc1cc(C(=O)NC2CCOCC2)no1	0.3	0.9	2.9	46.9*	-2.2	5.8
CC1Cc2nc(SCC(=O)c3ccccc3)n(Cc3ccccc3)c(=O)c2S1 (stereo not given)	-1.2	-0.4	-1.5	81.3*	15.5	5.1
Cc1ccc(NC(=S)NCCc2ccccc2)nc1	-1.3	1.1	3.3	/	8.2	8.6
O=C(Nc1ccccc1)C1=C(N2CCOCC2)/C(=C/c2cccnc2)CC1	-1.1	0.1	-2.1	41.8*	1.4	-0.3
O=C(NCCOc1ccccc1)C1CCCCC1	-1.3	4.1*	0.7	?	5.9	6.4
Cc1ccc(C(=O)Nc2cc3c(oc2=O)CCCC3=O)cc1	0.4	2.4	4.0	/	34.1*	11.2*
SMILES	ssDAF-12 act	DAX1 StAR inh	hcDAF12 agonist	esBAF inh	Wnt bcat act	hgDAF12 agonist
Cn1cccc1-c1cc(C(=O)N/N=C/c2ccc(F)cc2)[nH]n1	-1.1	0.0	-2.1	0.5	2.2	-1.3
CC(=O)N1CCN(S(=O)(=O)c2cccc(C(=O)N(Cc3ccccc3)c3ccc(C)cc3)c2)CC1	-0.3	-0.9	-1.7	11.3	-1.0	-2.0
O=C(NC(=S)Nc1ccccc1F)c1ccc(Br)o1	0.3	1.1	5.2	49.3*	-0.1	10.1
COCC(=O)Nc1ccc2c(c1)[C@H]1C[C@@H](CC(=O)NCc3ccccc3OC)O[C@@H](CO)[C@H]1O2	/	/	/	2.1	/	/
O=C(Nc1cc(F)ccc1F)N[C@@H]1C=C[C@@H](CC(=O)N2CCc3ccccc3C2)O[C@H]1CO	/	/	/	3.1	/	/
COc1cc(NC(=O)C2Cc3ccccc3CN2S(C)(=O)=O)cc(OC)c1 (stereo not given)	-0.4	-0.1	0.3	0.9	-0.6	0.6
O=c1c2ccccc2sc2ccc(C#CC3(O)CCCCC3)cc12	-3.2	-2.9	-7.4	-84.9	-22.8	-15.6
COC(=O)c1cccc(NC(=O)CCc2ccccc2)c1	0.5	0.0	0.6	/	-0.6	3.5
Nc1c(-c2ccccc2)cnn1-c1ccc(C(=O)O)cc1	-0.2	2.3	3.3	17.2	/	12.3*
Cc1ccccc1OCC(=O)Nc1sc2c(c1C#N)CCC2	-1.8	0.4	0.0	47.3*	-0.6	0.1
CCOc1ccc(C(=S)NC2CCCCC2)cc1	-0.7	1.4	0.4	/	/	4.3
CCOP(=O)(OCC)C(NC(=O)/C=C/c1ccc(OC)cc1)c1ccccc1 (stereo not given)	-1.2	-0.5	-0.5	/	33.9*	0.0
CCCn1c(O)c(C=Nc2ccccc2)sc1=S	-0.7	-0.3	0.2	80.6*	-0.1	5.2
COc1ccc(O)c(C(=O)/C=C/c2cc3ccccc3o2)c1	-0.7	-0.8	-2.5	-10.8	0.6	-0.4
COc1ccc(-n2ncc3c(=O)n(CC(C)=O)cnc32)cc1	-0.9	0.1	1.8	12.8	2.5	0.3
COc1ccc(C(=O)CNc2ccc3ccccc3c2)cc1	0.3	0.2	5.9*	/	3.6	8.8
NC(=O)Cc1c[nH]c2cccc(O)c12	-0.9	-0.8	-1.7	-2.2	36.2*	0.0
Cc1cccc(NC(=O)c2cnc3sccn3c2=O)c1C	-0.1	3.9*	1.9	?	0.7	12.3*
O=C(CNc1cccc2ccccc12)N/N=C/c1ccc(C(=O)O)cc1	1.0*	-0.4	5.4	-4.6	-1.2	-0.4
O=C/C(=C\Nc1ccccn1)c1nc2ccccc2o1	-0.1	-0.1	5.8*	38.3	/	2.5
O=C(N/N=C/c1c[nH]c2ccccc12)c1[nH]c2ccc(Br)cc2c1-c1ccccc1	1.4*	1.9	4.4	/	-27.5	-2.0
O=C(Nc1ccc(-c2csc(Nc3cccc(C(F)(F)F)c3)n2)cc1)c1ccccc1	-1.1	0.2	0.1	0.5	-9.4	0.9
Nc1c(-c2cccc(Cl)c2)cnn1-c1cccc(C(F)(F)F)c1	-1.4	-0.8	-2.0	28.0	/	2.1
COc1ccccc1-c1ccc(Nc2cccc(C(F)(F)F)c2)nn1	-1.0	0.4	-1.9	45.5*	/	-1.3
Cc1ccc(N(C)/N=C/c2ccc(Cl)cc2Cl)nn1	-1.1	0.4	-2.9	42.3*	1.9	2.3
C[C@H]1CN([C@@H](C)CO)C(=O)c2ccccc2-c2ccccc2CO[C@H]1CN(C)Cc1ccc(C(=O)O)cc1	/	/	/	2.2	/	/

Screening data: PubChem BioAssay, several laboratories
